Shiga inhibitor – inhibitors of Shiga toxin in Vero cells. Vero cells, Shiga toxin protein synthesis inhibition reporter. inhibition, % at 38.7 µM. actives 9.2% (n = 290,000); in the data active = inhibition mostly above about 28%, no sharp cut-off; inactive = mostly below about 43%
Pf growth 48h – P. falciparum growth inhibition at 48 hours (one generation); P. falciparum luciferase growth in erythrocytes, 48 h; Potency, µM (series often up to 28.7 µM), most hits filed as inhibitors; actives 5.9% (n = 310,000); active = well fitted inhibition curve with a large enough effect; inconclusive = small, poorly fitted or top-dose-only effect, or another doubt; inactive = no such curve, though single readings can be large or run the other way
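Cell-based growth assay: transgenic P. falciparum expressing firefly luciferase, cultured in red cells within RPMI 1640 containing 0.5% w/v Albumax, 24 mM bicarbonate and gentamycin. A drop in luciferase activity indicates inhibition.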
SARS PLP yeast – inhibitors of SARS-CoV papain-like protease in yeast. S. cerevisiae expressing SARS-CoV PLpro, growth rescue. Potency, µM (series often up to 32.9 µM), actives largely listed as activators. actives 0.19% (n = 330,000). AID 485353; also: nearly all actives have a fitted effect of over 55% in size
Cycloheximide cs – counter-screen hit for Shiga toxin inhibitors, cycloheximide. cell reporter, cycloheximide protein synthesis inhibition counterscreen. actives 12% (n = 300,000). max response, %. AID 2314; in the data active = max response mostly above about 13%, no sharp cut-off; inactive = mostly below about 14%; also: read at 38.3 µM for the half of the compounds with a filed dose
Pf growth 96h – inhibits malaria parasite growth, 96 h; P. falciparum luciferase reporter growth, 96 h; AID 504834; Potency, µM (highest dose often 28.7 µM), usual class: inhibitors; actives 6.9% (n = 320,000); active = well fitted inhibition curve with a large enough effect; inconclusive = small, poorly fitted or top-dose-only effect, or another doubt; inactive = no such curve, though single readings can be large or run the other way
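Plates of compound plus infected erythrocytes (2% hematocrit, 0.05% parasitemia final) incubate 96 hours, 37 C, 5% CO2. Detection reagent added; reduced luminescence from the parasites' luciferase reporter flags inhibition.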
NS1 inh – blocks influenza NS1 protein function. Potency, µM (doses to about 46.1 µM). actives 0.4% (n = 270,000). AID 2326; also: actives are rising curves; nearly all actives have a fitted effect of over 50% in size
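Recovery from NS1-induced slow growth read by OD600 in budding yeast switched to galactose assay medium (pH 6.0, -URA) at 1:100 dilution. Compound 23 nl per well; the matching strain lacking NS1 serves as control.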
Numbers stand for hits; - = inactive; ? = inconclusive; . = no result given; + = active, no number; [ ] = another dose, or the depositor's remark. In the library only some 21% were active in any assay of this set; here they are far more common. Unless noted, calls follow the shape of the full dose curve.

SMILES	Shiga inhibitor	Pf growth 48h	SARS PLP yeast	Cycloheximide cs	Pf growth 96h	NS1 inh
O=C(COC(=O)c1cnccn1)NC1CCCc2ccccc21 (stereo not drawn)	.	.	-	.	.	.
OC(CN1CCN(C(c2ccccc2)c2ccccc2)CC1)c1ccc(Br)cc1 (stereo not drawn)	-	.	-	-	1.3µM	-
Cc1ccc(C(=O)Nc2cccc(S(=O)(=O)N(C)c3ccccc3)c2)o1	.	8.3µM	-	.	13µM	.
O=C(CNC(=O)c1ccccc1)OCC(=O)N1N=C(c2ccc(Cl)cc2)CC1c1ccco1 (stereo not drawn)	-	?	-	-	-	.
CC(=NNC(=O)CCC(=O)Nc1ccccc1Cl)c1ccco1	.	.	-	.	.	.
CC(=O)N=c1sc2ccccc2n1C	-	-	-	-	-	-
C/C(=N/NC(=O)c1ccc(Br)o1)c1cccs1	123.2	-	.	50.3	?	-
COC(=O)Cc1ccc(NC(=S)Nc2cccc(C)n2)cc1	-	-	-	16	?	-
O=C(NCC1CCCN1S(=O)(=O)c1cccs1)C(=O)Nc1ccc(F)cc1F (stereo not drawn)	.	-	-	.	-	.
O=C(CSc1ccccn1)N1CCc2ccccc21	116	-	-	40	-	.
COCCn1c(=NC(=O)c2ccc(S(=O)(=O)N3CCc4ccccc4C3)cc2)sc2cc(S(N)(=O)=O)ccc21	-	?	-	-	7.4µM	-
CCn1c(=O)c2c(nc(SCC(=O)N3CCC(C)CC3)n2C)n(C)c1=O	-	-	-	-	-	-
O=c1[nH]c(S)nc2sc3c(c12)CCCC3	-	-	-	-	-[1.15 µM]	-
CCOc1ccc2c(c1)C(=NNC(=O)c1ccncc1)c1cc(OCC)ccc1-2	-	9.3µM	-	-	2.1µM	-
COc1ccccc1/C=C/C=N/NC(=O)Cc1cccn1C	-	-	-	-	-	-
COCCn1c(=O)[nH]c(=O)c2cc(C(=O)c3cc(Cl)ccc3O)cnc21	-	9.3µM	-	-	?	.
O=C(CSc1cccs1)Nc1ccc(Cl)cc1	50	-	-	54	-	-
CC(C)c1ccc(CN(C)C(=O)c2ccc(S(=O)(=O)NCc3ccco3)cc2)cc1	.	-	-	.	?	.
O=C(O)[C@H](Cc1ccccc1)Nc1ccc([N+](=O)[O-])cn1	-	-	-	-	-	-
Cc1ccc(C(=O)N/C(=C\c2ccco2)C(=O)NCCN2CCOCC2)cc1	-	-	-	-	-	-
CN(C)/C=C/C(=O)c1ccc(-n2cccc2)cc1	74.6	-	-	30.2	-	.
O=C(CSc1nnc2ccc(-c3ccncc3)nn12)Nc1ccc(F)cc1	.	12µM	-	.	?	.
Cc1cccc2cccnc12	.	-	-	.	-	.
O=C(NCC(=O)c1ccccc1)OCc1ccc([N+](=O)[O-])cc1	.	-	-	30	13µM	-
CCN(C(=O)c1cc2c(=O)n3cccc(C)c3nc2s1)C1CCCCC1	-	-	-	-	-	-
SMILES	Shiga inhibitor	Pf growth 48h	SARS PLP yeast	Cycloheximide cs	Pf growth 96h	NS1 inh
O=C(NC1=NCCCCC1)c1cccc2ccccc12	-	-	-	-	-	.
CC(C)(C)c1ccc2c(S(=O)(=O)O)c(C(C)(C)C)ccc2c1	.	-	.	.	?	.
CCc1cccc(C)c1N=Cc1c(O)c2ccccc2oc1=O	.	13µM	-	-	-	-
O=C(Nc1ccc2c(c1)CCC2)c1c(F)cccc1Cl	112	-	-	54	-	.
CC(=O)Nc1cccc(NC(=O)CCc2ccccc2)c1	138	-	-	-	.	-
CC(NC(=O)CCSCc1ccccc1F)c1ccccc1 (stereo not drawn)	65	-	-	58	?	-
CC(CC(=O)Nc1ccc(S(=O)(=O)N2CCOCC2)cc1)c1ccccc1 (stereo not drawn)	-	3.3µM	-	-	-	-
Cc1ccc(-c2nc(Nc3ccccc3)n[nH]2)cc1	83	-	-	43	.	-
COc1ccccc1N1CCN(C2CCN(S(=O)(=O)c3ccc(C)cc3)CC2)CC1	-	?	-	-	4.1µM	-
COc1ccc(OCCn2cnc3ccccc32)cc1	33	-	-	9.5	?	-
CC(=O)N1CCN(c2ccnc3cc(Cl)ccc23)CC1	-	?	-	-	11.7µM	-
NC(=O)c1ccc(NC(=O)C2COc3ccccc3O2)cc1 (stereo not drawn)	-	-	-	-	?	?
CCCC(=O)Nc1nc(-c2ccc3c(c2)CCN3S(C)(=O)=O)cs1	-	-	-	-	-	-
O=C(Nc1ccc(C(=O)N2CCCC2)cc1)c1ccc(F)cc1Cl	-	-	-	-	-	-
Cc1cccc(-c2nc3c(c(SCC(=O)N4CCOCC4)n2)COC(C)(C)C3)c1	-	?	-	-	11.7µM	-
COC(=O)c1ccc(N=Nc2c(C)[nH]n(-c3ccccc3)c2=O)cc1	-	-	-	-	-	-
N#C/C(=N\Nc1cccc([N+](=O)[O-])c1)C(=O)c1ccc(Br)cc1	-	?	-	-	?	.
CC(Sc1nc2c(c(=O)[nH]1)CCCC2)C(=O)Nc1ccccc1C#N (stereo not drawn)	-	-	-	-	-	-
CCN(CC)CCCn1c2c(c(SCC(=O)Nc3nc(C)cs3)nc1=O)CCC2	.	-	-	.	-	.
O=C(/C(N=Nc1cccc([N+](=O)[O-])c1)=C(/O)c1ccc(Br)cc1)C(F)(F)F	86	?	-	22	?	-
Cc1noc(C)c1S(=O)(=O)N(CC(=O)NC1CCC(C)CC1)c1ccc(C(C)C)cc1 (stereo not drawn)	-	10µM	-	-	?	-
COc1cc(/C=N/NC(=O)c2cccs2)ccc1OCc1ccccc1	53	?	-	28	?	-
CC1CCc2sc(C(=O)N(C)CC(=O)Nc3ccc(N4CCOCC4)cc3)cc2C1 (stereo not drawn)	-	?	-	-	?	-
O=C(Nc1ccc(C(=O)N2CCCC2)cc1)c1ccccc1F	66	-	-	36	.	-
CCOc1ccc(CNS(=O)(=O)c2cccs2)cc1OCC	-	?	-	-	?	-
SMILES	Shiga inhibitor	Pf growth 48h	SARS PLP yeast	Cycloheximide cs	Pf growth 96h	NS1 inh
COc1ccc(CN2CCN(Cc3cc4ccccc4o3)CC2CCO)cc1C (stereo not drawn)	-	-	-	-	-	-
CCc1nnc(NC(=O)CC(C)c2ccccc2)s1 (stereo not drawn)	.	-	-	-	-	-
Cc1cccc(C)c1NC(=S)N(Cc1ccccc1)Cc1cccnc1	-	?	-	-	-	.
C=CCc1ccc(OCCOc2cccc3ccc(C)nc23)c(OC)c1	59	?	-	30	?	-
CCN(C(=O)c1cc2c(=O)n3ccccc3nc2n1CCCOC)C1CCCCC1	-	12µM	-	-	15µM	-
Cc1ccc(-c2ocnc2C(=O)Nc2nc(C)cs2)cc1	.	-	-	72	-	-
COC(=O)c1ccc2nc(C)cc(Nc3ccc(N(C)C)cc3)c2c1	-	1.65µM	-	-	?	-
CCOc1ccccc1NC(=O)CCSc1nc2n[nH]c(C)c2c(=N)n1-c1ccccc1Cl	-	11.7µM	-	-	-	-
N#CCCCN1C(=O)C(=C(C#N)C#N)c2ccccc21	-	-	-	-	-	-

High-throughput results (PubChem)
